Reference: PubChem BioAssay (NCATS)
Results filed as inconclusive are left out. Activity calls are given as the source filed them. Calls come from the whole dose curve; as a rule, active = well fitted cell-killing curve with a large enough effect; inconclusive = small, poorly fitted or top-dose-only effect; inactive = flat fitted curve, though single readings scatter.

Test: Cellular viability qHTS for adrenocortical cancer (ACC) cell line SW-13 (AID 1963989); note: nearly all actives have a fitted effect of over 65% in size;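 for activity (max response): cells grown in serum-free medium with ITS supplement; % is set by controls: 0 for no effect and ±100 for the full control effect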
Conditions: SW-13 ACC cells viability, CellTiter-Glo, 48 h; activity (max response): active compounds read low
In short: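 SW-13 cells in ITS-supplemented serum-free DMEM were plated overnight, then exposed for 48 h at 37C to compound titrations (up to 46 uM final). Viability was read by CellTiter-Glo luminescence; four-parameter logistic fits gave IC50 and efficacy.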
Potency is the fitted concentration of half-maximal effect.

SMILES	activity (max response)	Potency
CCCCCC[C@@H](CCC)C(=O)O	6.05% (inactive)	–
CC1CN(c2cc3c(cc2F)c(=O)c(C(=O)O)cn3-c2ccc(F)cc2F)CCN1 (configuration not stated)	-5.86% (inactive)	–
CCCNC(C)C(=O)Nc1c(C)csc1C(=O)OC (configuration not stated)	8.19% (inactive)	–
CN(C)CCN1CCN(c2cccc(Cl)c2)C1=O	10.1% (inactive)	–
C[C@@H]1CN(c2c(F)c(F)c3c(=O)c(C(=O)O)cn(C4CC4)c3c2F)C[C@H](C)N1	12.9% (inactive)	–
Nc1ncnc2c1ncn2[C@@H]1O[C@H](COP(=O)(O)O)[C@@H](O)[C@H]1O	5.55% (inactive)	–
CCOc1cc(OCC)c(C(=O)CCC(=O)O)cc1OCC	6% (inactive)	–
NC(N)=NC(N)=NCCc1ccccc1	-8.99% (inactive)	–
COc1cc2c3cc1Oc1cc(ccc1O)C[C@@H]1c4c(cc(OC)c(O)c4Oc4ccc(cc4)C[C@@H]3N(C)CC2)CC[N+]1(C)C	-1.9% (inactive)	–
COc1cc(C(=O)N2CCOCC2)cc(OC)c1OC	1.89% (inactive)	–
CCN1CCN(Cc2ccc(NC(=O)Nc3ccc(Oc4cc(NC)ncn4)cc3)cc2C(F)(F)F)CC1	–	3.98 µM (active)
Nc1ccc(C(=O)O)cc1	6.83% (inactive)	–
CCOC(=O)[C@H](CCc1ccccc1)N[C@@H](C)C(=O)N1C(=O)N(C)C[C@H]1C(=O)O	5.98% (inactive)	–
CCC(C(=O)O)c1ccc(N2Cc3ccccc3C2=O)cc1 (configuration not stated)	5.42% (inactive)	–
Nc1nc2ncc(CNc3ccc(C(=O)N[C@@H](CCC(=O)O)C(=O)O)cc3)nc2c(=O)[nH]1	12.3% (inactive)	–
OC1(c2ccccc2)CCNCC1	4.15% (inactive)	–
CCOC(=O)c1ccc(NC(=O)CN2CCCCC2)cc1	-5.52% (inactive)	–
O=C1C(c2[nH]c3ccccc3c2O)=Nc2ccccc21	-0.538% (inactive)	–
CC(=O)OC[C@H]1O[C@@H](n2ncc(=O)[nH]c2=O)[C@H](OC(C)=O)[C@@H]1OC(C)=O	-6.84% (inactive)	–
CC(CC(C#N)(c1ccccc1)C(C)C)N(C)C (configuration not stated)	3.72% (inactive)	–

SMILES	activity (max response)	Potency
OC[C@H]1O[C@H](O[C@]2(CCl)O[C@H](CCl)[C@@H](O)[C@@H]2O)[C@H](O)[C@@H](O)[C@H]1Cl	-4.41% (inactive)	–
CCCCC(O)/C=C(C)/C=C/C=C/C(=O)N1CCCC1=O (configuration not stated)	10.5% (inactive)	–
CCCCCCCCOc1ccc(C(=O)c2ccccc2)c(O)c1	12.8% (inactive)	–
CCN(CC)CC1CCCCN1CC(=O)N1c2ccccc2C(=O)Nc2cccnc21 (configuration not stated)	-3.91% (inactive)	–
OC[C@H]1O[C@@H]2O[C@H]3[C@H](O)[C@@H](O)[C@@H](O[C@H]4[C@H](O)[C@@H](O)[C@@H](O[C@H]5[C@H](O)[C@@H](O)[C@@H](O[C@H]6[C@H](O)[C@@H](O)[C@@H](O[C@H]7[C@H](O)[C@@H](O)[C@@H](O[C@H]8[C@H](O)[C@@H](O)[C@@H](O[C@H]1[C@H](O)[C@H]2O)O[C@@H]8CO)O[C@@H]7CO)O[C@@H]6CO)O[C@@H]5CO)O[C@@H]4CO)O[C@@H]3CO	-1.71% (inactive)	–
CCCCCC(N)=O	5.46% (inactive)	–
C[N+](C)(C)CC(O)CC(=O)[O-] (configuration not stated)	-6.62% (inactive)	–
NC(CO)(CO)CO	12.7% (inactive)	–
Cc1onc(-c2ccccc2)c1C(=O)Cl	12.7% (inactive)	–
CC(=O)N[C@@H](CCC(=O)O)C(=O)O	10.8% (inactive)	–
NS(=O)(=O)c1cc(C(=O)O)cc(N2CCCC2)c1Oc1ccccc1	-0.899% (inactive)	–
CN1C[C@@H]2C[C@H]1CN2c1cc2c(cc1F)c(=O)c(C(=O)O)cn2C1CC1	-2.55% (inactive)	–
Cc1ccc(S(=O)(=O)NC(=O)NC2CCCCC2)cc1	8.41% (inactive)	–
C[C@H](NC(CCc1ccccc1)C(=O)O)C(=O)N1CCC[C@H]1C(=O)O (some centres not stated)	8.08% (inactive)	–
CC(=O)N[C@@H](Cc1ccc(O)cc1)C(=O)O	-8.88% (inactive)	–
CCOc1ccccc1OCC1CNCCO1 (configuration not stated)	-0.481% (inactive)	–
O=C(O)CCC(=O)OC[C@@H](NC(=O)C(Cl)Cl)[C@H](O)c1ccc([N+](=O)[O-])cc1	-6.44% (inactive)	–
COc1ccc(CN(CCN(C)C)c2ccccn2)cc1	2.63% (inactive)	–
N#CSCC(=O)O	4.51% (inactive)	–

Test: Cellular viability qHTS for adrenocortical cancer (ACC) cell line NCI-H295R (AID 1963990); note: nearly all actives have a fitted effect of over 60% in size;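 for activity change, negative = viability loss: 0% = DMSO only wells and -100% = full killing with cytotoxic reference compound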
Conditions: CellTiter-Glo ATP luminescence, 48 h; series mostly up to 46.1 µM; activity change, negative = viability loss: at the top concentration
In short: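 Luminescent ATP read-out (CellTiter-Glo, 20 min RT) after 48 h drug exposure of NCI-H295R cells; a titration up to 46 uM final. Data normalized to doxorubicin (100% inhibition) and DMSO (0%); 4-parameter fit gives IC50, max response.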

SMILES	activity change, negative = viability loss	Potency
CCCCCC[C@@H](CCC)C(=O)O	-0.815% (inactive)	–
CC1CN(c2cc3c(cc2F)c(=O)c(C(=O)O)cn3-c2ccc(F)cc2F)CCN1 (configuration not stated)	1.32% [at 3.81 µM] (inactive)	–
CCCNC(C)C(=O)Nc1c(C)csc1C(=O)OC (configuration not stated)	0.804% (inactive)	–
CN(C)CCN1CCN(c2cccc(Cl)c2)C1=O	1.81% (inactive)	–
Nc1ncnc2c1ncn2[C@@H]1O[C@H](COP(=O)(O)O)[C@@H](O)[C@H]1O	17.7% (inactive)	–
CCOc1cc(OCC)c(C(=O)CCC(=O)O)cc1OCC	1.29% (inactive)	–
NC(N)=NC(N)=NCCc1ccccc1	–	inactive
COc1cc2c3cc1Oc1cc(ccc1O)C[C@@H]1c4c(cc(OC)c(O)c4Oc4ccc(cc4)C[C@@H]3N(C)CC2)CC[N+]1(C)C	-1.4% (inactive)	–
COc1cc(C(=O)N2CCOCC2)cc(OC)c1OC	-20.4% (inactive)	–
CCN1CCN(Cc2ccc(NC(=O)Nc3ccc(Oc4cc(NC)ncn4)cc3)cc2C(F)(F)F)CC1	–	10 µM (active)
Nc1ccc(C(=O)O)cc1	-31.4% (inactive)	–
CCOC(=O)[C@H](CCc1ccccc1)N[C@@H](C)C(=O)N1C(=O)N(C)C[C@H]1C(=O)O	-9.15% (inactive)	–
CCC(C(=O)O)c1ccc(N2Cc3ccccc3C2=O)cc1 (configuration not stated)	-16.1% (inactive)	–
Nc1nc2ncc(CNc3ccc(C(=O)N[C@@H](CCC(=O)O)C(=O)O)cc3)nc2c(=O)[nH]1	-27.5% (inactive)	–
OC1(c2ccccc2)CCNCC1	-2.96% (inactive)	–
CCOC(=O)c1ccc(NC(=O)CN2CCCCC2)cc1	-8.25% (inactive)	–
O=C1C(c2[nH]c3ccccc3c2O)=Nc2ccccc21	-12.6% (inactive)	–
CC(=O)OC[C@H]1O[C@@H](n2ncc(=O)[nH]c2=O)[C@H](OC(C)=O)[C@@H]1OC(C)=O	-5.93% (inactive)	–
CC(CC(C#N)(c1ccccc1)C(C)C)N(C)C (configuration not stated)	-17.7% (inactive)	–

SMILES	activity change, negative = viability loss	Potency
OC[C@H]1O[C@H](O[C@]2(CCl)O[C@H](CCl)[C@@H](O)[C@@H]2O)[C@H](O)[C@@H](O)[C@H]1Cl	-5.48% (inactive)	–
CCCCC(O)/C=C(C)/C=C/C=C/C(=O)N1CCCC1=O (configuration not stated)	-23.7% (inactive)	–
CCCCCCCCOc1ccc(C(=O)c2ccccc2)c(O)c1	0.433% (inactive)	–
CCN(CC)CC1CCCCN1CC(=O)N1c2ccccc2C(=O)Nc2cccnc21 (configuration not stated)	-21% (inactive)	–
OC[C@H]1O[C@@H]2O[C@H]3[C@H](O)[C@@H](O)[C@@H](O[C@H]4[C@H](O)[C@@H](O)[C@@H](O[C@H]5[C@H](O)[C@@H](O)[C@@H](O[C@H]6[C@H](O)[C@@H](O)[C@@H](O[C@H]7[C@H](O)[C@@H](O)[C@@H](O[C@H]8[C@H](O)[C@@H](O)[C@@H](O[C@H]1[C@H](O)[C@H]2O)O[C@@H]8CO)O[C@@H]7CO)O[C@@H]6CO)O[C@@H]5CO)O[C@@H]4CO)O[C@@H]3CO	-15.7% (inactive)	–
CCCCCC(N)=O	-25.3% (inactive)	–
C[N+](C)(C)CC(O)CC(=O)[O-] (configuration not stated)	1.59% (inactive)	–
NC(CO)(CO)CO	-11% (inactive)	–
Cc1onc(-c2ccccc2)c1C(=O)Cl	-0.756% (inactive)	–
CC(=O)N[C@@H](CCC(=O)O)C(=O)O	1.14% (inactive)	–
NS(=O)(=O)c1cc(C(=O)O)cc(N2CCCC2)c1Oc1ccccc1	-21.4% (inactive)	–
CN1C[C@@H]2C[C@H]1CN2c1cc2c(cc1F)c(=O)c(C(=O)O)cn2C1CC1	-10.3% [at 20 µM] (inactive)	–
Cc1ccc(S(=O)(=O)NC(=O)NC2CCCCC2)cc1	-11.5% (inactive)	–
C[C@H](NC(CCc1ccccc1)C(=O)O)C(=O)N1CCC[C@H]1C(=O)O (some centres not stated)	-28% (inactive)	–
CC(=O)N[C@@H](Cc1ccc(O)cc1)C(=O)O	-5.13% (inactive)	–
CCOc1ccccc1OCC1CNCCO1 (configuration not stated)	-2.61% (inactive)	–
O=C(O)CCC(=O)OC[C@@H](NC(=O)C(Cl)Cl)[C@H](O)c1ccc([N+](=O)[O-])cc1	-11% (inactive)	–
COc1ccc(CN(CCN(C)C)c2ccccn2)cc1	-1.86% (inactive)	–
N#CSCC(=O)O	-18.7% (inactive)	–
